Results reported in PubChem BioAssay AID624288 (National Center for Advancing Translational Sciences (NCATS), 2012).
Out of some 340,000 compounds screened, about 1,400 (0.41%) were called active. Another 4% or so got no clear call; they are omitted. Calls come from the whole dose curve; cell line not stated here. The entries come from a sample that favours actives as a whole. A call without a number means that no potency is given here.

assay: qHTS for Antagonists of gsp, the Etiologic Mutation Responsible for Fibrous Dysplasia/McCune-Albright Syndrome: qHTS; conditions: gsp-mutant cells, cAMP HTRF, 30 min; series mostly up to 76.9 µM; note: nearly all actives have a fitted effect of over 65% in size
From the text: McCune-Albright syndrome (MAS) is a rare disease caused by somatic mutations in Gsgsp), a widely expressed protein central in signal transduction from G-coupled protein receptors (GPCRs). The disease symptoms are diverse, owing to the fact that the patients are mosaics with varying degrees of tissue involvement. Greater than 90% of the mutations in Gs in MAS occur at the R201 position and are equally divided between R201H and R201C. The R201 residue is central in the intrinsic GTPase activity of Gs and the H and C mutations lead to loss of, or impairment of, the GTPase activity. The intrinsic GTPase activity is necessary to terminate the interaction between Gs and adenylate cyclase, and to terminate the cAMP-mediated signaling of the given GPCR pathway. Thus, these activating mutations lead to ligand-independent activation of GPCR pathways. The tissue phenotype is determined by the role of Gs in the function of a given cell, and excess Gs/cAMP signaling in that cell. For example, pituitary somatotrophs overproduce growth hormone in a growth hormone releasing hormone-independent fashion, and gigantism/acromegaly ensues. Skeletal stem cells in the bone marrow behave as if they are under constant parathyroid hormone stimulation and fail to differentiate into osteoblasts and osteocytes, and proliferate as immature osteogenic cells and lead to the marrow fibrosis of fibrous dysplasia of bone. The goal of this project is to identify molecules with inhibitory activity at gsp mutations that will not only allow for in-depth study of the underlying molecular and cellular pathophysiology, but also serve as compounds from which drugs to treat FD/MAS can be developed NIH Chemical Genomics Center [NCGC] NIH Molecular Libraries Probe Centers Network [MLPCN] MLPCN Grant: IRP-FT-DE-2011-01 Assay Submitter (PI): Michael Collins, NIDCR
1.#Seed 2000 cells/well in 6 ul DMEM 10% FBS, 1% Pen/Strep, 0.5 mg/ml G418 2.#Incubate 16-24 hr at 37C, 5% CO2, 95% humidity 3.#Aspirate leaving 1 ul residual volume 4.#Dispense 5 ul/well DPBS + 1 mM CaCl2, 0.5 mM MgCl2, 0.05% BSA, 0.005% Tween 20 5.#Aspirate leaving 2 ul residual volume 6.#Dispense 23 nl/well compounds in DMSO 7.#Dispense 1 ul/well 300 uM Ro-20174 in DMEM 10% FBS 8.#Incubate 30 min at 37C, 5% CO2, 95% humidity 9.#Dispense 1.5 ul/well HTRF reagent: cAMP-d2 in lysis buffer 10.#Dispense 1.5 ul/well HTRF reagent: anti-cAMP antibody-K in lysis buffer 11.#Incubate 30 min at room temperature 12.#Detect HTRF signal using EnVision plate reader
Potency is the fitted concentration of half-maximal effect.

Q: Which Potency does the source give for `CCC(=O)CC(c1ccc([N+](=O)[O-])cc1)c1c(O)c2ccccc2oc1=O` (stereo not given) here?
A: 31.6 µM (active)

Q: With `CC1=CC(=Cc2sc3ccccc3[n+]2C)C=C(C)O1` as the compound, how does the Potency read?
A: 44.7 µM (active)

Q: For `CN(C)C(=O)NC(O)C(Cl)(Cl)Cl` (stereo not given), which Potency is on record?
A: inactive

Q: With `CC(=O)OC1C2(CC3N4C(=O)C5(CO)SSC4(CC31O)C(=O)N5C)OC(C)C(C)(C)C2=O` (stereo not given) as the compound, how does the Potency read?
A: inactive

Q: For `C=CCn1c(O)c(/C=N/N2CCOCC2)c(=O)[nH]c1=S`, which Potency is on record?
A: inactive

Q: For `COc1cc(C(c2c(O)c3ccccc3oc2=O)c2c(C)n(C)n(-c3ccccc3)c2=O)ccc1O` (stereo not given), which Potency is on record?
A: inactive

Q: For `COc1ccc(-n2c(-c3ccccc3)nc3ccccc3c2=O)cc1`, which Potency is on record?
A: inactive

Q: Which Potency does the source give for `CC[C@H]1CN2CCc3cc(OC)c(OC)cc3[C@@H]2C[C@@H]1C[C@H]1NCCc2cc(OC)c(OC)cc21` here?
A: inactive

Q: Which Potency does the source give for `Cc1ccc(-n2c(-c3ccc([N+](=O)[O-])cc3)nc3ccccc3c2=O)cc1` here?
A: inactive

Q: With `COC(=O)C1=C(c2c(C)noc2C)C[C@@H]2CC[C@H]1N2C(=O)NCc1ccc2c(c1)OCO2` as the compound, how does the Potency read?
A: inactive
